Assay [1] concerns TRPC4 beta (transient receptor potential cation channel C4), mouse. Briefly: activators of mouse TRPC4 channel, confirmation, cell-based, Fluo4 calcium, HEK293 TRPC4beta/mu-opioid, duplicates, 10 µM (AID 2426;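 active = fluorescence ratio normalized to control raised more than 50% in primary screen plus both repeat runs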;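 for activation: percent rise of integrated ratio over buffer wells lacking compound which define 0%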). The conditions noted are these: Fluo4 calcium fluorescence, at 10 µM; hits give high values.
Assay [2] has as its system transient receptor potential cation channel C4 beta (TRPC4), mouse. The experiment in a line: activators of mouse TRPC4 channel, confirmation, cell-based, second round, Fluo4, HEK293 TRPC4beta/mu-opioid, 1 µM (AID 2461;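 active = primary screen active and over 50% activation in each of two duplicate runs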). Particulars: Fluo4 calcium fluorescence, at 1 µM; hits give high values.
Assay [3] has as its system TRPC4 (transient receptor potential cation channel C4 beta), mouse. The experiment in a line: positive allosteric modulators of mouse TRPC4, confirmation, cell-based, second round, Fluo-4, HEK293 TRPC4beta/mu-opioid, 1 µM (AID 2554;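 active = primary screen hit whose fluorescence ratio, in both repeats, exceeds the weak agonist control mean by 3 SD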). The conditions noted are these: DAMGO EC20, Fluo-4 calcium flux, at 1 µM; hits give high values. (In general: Calcium assays in cells follow changes in intracellular calcium, usually with a dye or a luminescent sensor.)

In assay [4] the test system is TRPC4 beta (transient receptor potential cation channel C4), mouse. Briefly: positive allosteric modulators of mouse TRPC4, confirmation, cell-based, Fluo-4, HEK293 TRPC4beta/mu-opioid (AID 2555;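 active = primary screen hit whose calcium fluorescence ratio, in both repeats, exceeds the weak agonist control mean by 3 SD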). The conditions noted are these: DAMGO EC20, Fluo-4 calcium flux, at 10 µM; hits give high values.
Assay [5] concerns the target Short transient receptor potential channel 4 (Mus musculus) (UniProt Q9QUQ5). The experiment in a line: inhibitors of mouse TRPC4 channel, confirmation, cell-based, Fluo4, HEK293 TRPC4beta/mu-opioid (AID 2636;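 active = calcium signal cut by more than 3 SD below the full-agonist control yet still positive, in both repeats and the earlier primary screen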). Particulars: DAMGO, Fluo4 calcium flux, at 10 µM; hits give high values.
Assay [6] has the same target. The experiment in a line: inhibitors of mouse TRPC4 channel, confirmation, cell-based, second round, Fluo4, HEK293 TRPC4beta/mu-opioid, 1 µM (AID 2637;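 active = calcium signal ratio cut to more than 3 SD under the fully stimulated control mean yet still positive, in both repeats and the primary screen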;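 for inhibition: percent of integrated ratio relative to wells lacking test compound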). Particulars: Fluo4 calcium flux, DAMGO, at 1 µM; hits give high values.
Assay [7] shares this target. The experiment in a line: mouse TRPC4 channel activators, dose response, cell-based, HEK293 TRPC4/mu-opioid, Fluo-4 calcium (AID 434937;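 active = primary screen activator hit with a dose response curve and TRPC4 channel activation at any tested dose; inactive = no activation, no dose response, or not a primary hit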).
Assay [8] shares this target. The experiment in a line: TRPC4 positive allosteric modulators, dose response, cell-based, HEK293 TRPC4/mu-opioid, Fluo-4 calcium, EC20 DAMGO (AID 434941;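 active = earlier screen potentiator hit that boosts the TRPC4 ion channel at some dose, with a dose response; inactive = no potentiation, no dose response, or not a prior hit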;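 note: calcium entry triggered by an EC20 dose of DAMGO at the co-expressed mu-opioid receptor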).
Assay [9] concerns the target Short transient receptor potential channel 6 (Mus musculus) (UniProt Q61143). Briefly: inhibition of mouse TRPC6 channel, confirmation, selectivity assay for TRPC4 inhibitor project, cell-based, HEK293, membrane potential dye, duplicate (AID 434948;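 active = active in primary screen and both duplicates, each dropping signal beyond three positive-control SD with fluorescence still positive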). The conditions noted are these: HEK293 TRPC6, membrane potential dye fluorescence, at 10 µM, stimulated with maximal-effect acetylcholine; hits give high values.

Assay [10] shares this target. Briefly: activation of mouse TRPC6 channel, confirmation, selectivity assay for TRPC4 activator project, cell-based, HEK293, membrane potential dye, duplicate (AID 434950;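 active = membrane potential signal rise above negative control mean plus 3 SD in both duplicates, also active in the earlier TRPC4 screen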). The conditions noted are these: HEK293 TRPC6, membrane potential fluorescence, at 10 µM; hits give high values.
Assay [11] shares this target. Briefly: TRPC6 potentiation by TRPC4 potentiator hits, confirmation, selectivity assay for TRPC4 potentiator project, HEK293 cells, membrane potential dye, duplicate (AID 434952). Particulars: HEK293 TRPC6, membrane potential dye fluorescence, at 10 µM, maximal acetylcholine added after compound; hits give high values.
For assay [12], the target named is Short transient receptor potential channel 4 (Mus musculus) (UniProt Q9QUQ5). The experiment in a line: calcium flux activators in TRPC4/5HT1a cells, counter-screen for TRPC4 activator project, cell-based, second counter screen, HEK293 TRPC4/5HT1a, Fluo-4 (AID 434977;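 active = calcium signal rise above buffer-control mean plus 5 SD in both duplicates, and also a hit in the primary screen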). The conditions noted are these: Fluo-4 calcium flux, at 10 µM; hits give high values.
Short transient receptor potential channel 4 (Mus musculus), sequence (Q9QUQ5 whole entry, looked up): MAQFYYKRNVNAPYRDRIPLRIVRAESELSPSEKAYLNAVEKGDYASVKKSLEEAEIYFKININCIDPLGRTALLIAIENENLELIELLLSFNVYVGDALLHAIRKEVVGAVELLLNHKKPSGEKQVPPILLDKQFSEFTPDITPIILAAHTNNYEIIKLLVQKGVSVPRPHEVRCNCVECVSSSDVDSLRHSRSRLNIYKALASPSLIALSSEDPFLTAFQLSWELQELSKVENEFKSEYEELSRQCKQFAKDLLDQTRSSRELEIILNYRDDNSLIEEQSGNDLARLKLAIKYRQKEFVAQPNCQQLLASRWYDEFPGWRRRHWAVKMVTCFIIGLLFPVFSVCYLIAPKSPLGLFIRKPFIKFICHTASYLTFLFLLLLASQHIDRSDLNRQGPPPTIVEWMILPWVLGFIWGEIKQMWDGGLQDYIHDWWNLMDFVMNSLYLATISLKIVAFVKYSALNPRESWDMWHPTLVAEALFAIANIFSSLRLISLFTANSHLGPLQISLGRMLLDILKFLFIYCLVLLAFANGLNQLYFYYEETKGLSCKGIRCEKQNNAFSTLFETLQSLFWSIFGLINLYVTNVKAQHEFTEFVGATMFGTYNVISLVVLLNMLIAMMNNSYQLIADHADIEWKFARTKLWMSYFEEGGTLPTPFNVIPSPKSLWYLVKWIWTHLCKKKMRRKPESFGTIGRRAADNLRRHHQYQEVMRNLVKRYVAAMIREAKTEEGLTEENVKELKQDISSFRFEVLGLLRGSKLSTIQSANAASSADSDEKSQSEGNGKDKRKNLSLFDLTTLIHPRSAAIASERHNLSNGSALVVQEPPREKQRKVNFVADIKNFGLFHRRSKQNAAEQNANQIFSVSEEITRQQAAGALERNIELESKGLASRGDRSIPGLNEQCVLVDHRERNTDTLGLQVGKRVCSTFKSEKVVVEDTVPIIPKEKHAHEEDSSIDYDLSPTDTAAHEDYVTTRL
A short description of assay [13]: calcium flux inhibitors in TRPC4/5HT1a cells, confirmation, counter-screen for TRPC4 inhibitor project, cell-based, second counter screen, HEK293 TRPC4/5HT1a, Fluo-4 (AID 434978;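 active = primary screen active whose calcium signal fell more than 3 SD beyond the full-serotonin control mean in both duplicate plates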;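 for outcome: serotonin given first at submaximal then at maximal dose after compound preincubation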). The conditions noted are these: Fluo-4 calcium flux, at 10 µM, serotonin added to trigger calcium flux; hits give high values.
In assay [14] the test system is TRPC4 (mouse), co-expressed with 5HT1a in HEK293. The experiment in a line: calcium flux potentiators in TRPC4/5HT1a cells, confirmation, counter-screen for TRPC4 potentiator project, cell-based, second counter screen, HEK293 TRPC4/5HT1a, Fluo-4 (AID 434979;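 active = signal rise over 3 SD above mean of control wells given weak agonist, in both repeats and first screen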). Particulars: Fluo-4 calcium flux, at 10 µM, serotonin added at its EC20 dose; hits give high values.
Assay [15] can be described thus: calcium flux activation in mu-opioid HEK293 cells, confirmation, counter-screen for TRPC4 activator project, cell-based, HEK293 mu-opioid receptor line (AID 449723;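 active = hit in primary screen, with calcium signal over 5 SD above buffer well mean in both duplicates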;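 note: counter screen cells carry the mu-opioid receptor alone and lack TRPC4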). Particulars: Fluo-4 calcium fluorescence, at 10 µM; hits give high values.
A short description of assay [16]: calcium flux enhancement in mu-opioid HEK293 cells, confirmation, counter-screen for TRPC4 allosteric potentiator project, cell-based, HEK293 mu-opioid receptor line (AID 449724;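 active = calcium signal rise more than 3 SD above the low-dose agonist control mean, in both duplicate plates and the primary screen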;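 note: HEK293 cells carrying mu-opioid receptor only with no TRPC4 channel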). Particulars: Fluo-4 calcium flux, at 10 µM, compound added before EC20 DAMGO stimulus; hits give high values.

For part of these data: Potency and affinity values are given separately. Activity calls are given as the source filed them.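 Rule for the calls, unless noted: active = compound raising the membrane signal above positive-control mean plus 3 SD in both repeats, and a primary screen hit; inactive = the rest.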

Short transient receptor potential channel 6 (Mus musculus), sequence (Q61143 whole entry, looked up): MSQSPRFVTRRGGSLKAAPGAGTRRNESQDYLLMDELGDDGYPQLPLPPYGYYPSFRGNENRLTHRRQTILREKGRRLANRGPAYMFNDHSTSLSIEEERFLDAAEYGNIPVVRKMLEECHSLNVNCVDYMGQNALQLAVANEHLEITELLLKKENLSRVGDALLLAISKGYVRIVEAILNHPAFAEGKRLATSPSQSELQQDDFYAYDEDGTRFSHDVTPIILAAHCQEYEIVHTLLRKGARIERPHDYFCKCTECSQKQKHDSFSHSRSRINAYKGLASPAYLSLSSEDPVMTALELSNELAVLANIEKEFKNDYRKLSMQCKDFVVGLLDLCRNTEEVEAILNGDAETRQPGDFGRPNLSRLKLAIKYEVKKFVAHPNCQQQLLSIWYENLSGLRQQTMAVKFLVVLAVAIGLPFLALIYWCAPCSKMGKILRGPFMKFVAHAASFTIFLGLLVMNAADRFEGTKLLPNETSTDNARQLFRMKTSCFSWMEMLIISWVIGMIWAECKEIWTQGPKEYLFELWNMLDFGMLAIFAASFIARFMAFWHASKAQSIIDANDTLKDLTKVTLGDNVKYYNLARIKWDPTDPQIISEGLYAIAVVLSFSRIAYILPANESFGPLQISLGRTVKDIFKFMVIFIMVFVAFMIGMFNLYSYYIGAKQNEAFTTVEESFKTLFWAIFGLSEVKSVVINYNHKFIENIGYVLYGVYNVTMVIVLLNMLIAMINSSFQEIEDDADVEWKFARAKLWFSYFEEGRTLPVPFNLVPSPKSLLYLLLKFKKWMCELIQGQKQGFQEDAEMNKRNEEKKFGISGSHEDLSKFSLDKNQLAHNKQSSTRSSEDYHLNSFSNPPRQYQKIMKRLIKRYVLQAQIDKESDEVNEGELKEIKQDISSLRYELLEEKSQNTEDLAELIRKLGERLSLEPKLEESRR

On to `COc1ccc(CNC(=O)CN(C)Cc2ccccc2F)cc1OC`, for which the outcome in assay [1], in assay [2], in [3], in [4], in assay [6] and in [7] was inactive. Further, the outcome in assay [8], in assay [9], in assay [10], in assay [11], in assay [12] and in [14] was inactive. The result in assay [15] and in assay [16] was inactive. Besides, the inhibition in [5] was 86% (active); in assay [13] it was 34.9% (active).

In the case of `Cc1ccc(Nc2cc(C)nc3c(C)cccc23)cc1`, the result in assay [1], in assay [2], in assay [3], in assay [4], in assay [5] and in assay [7] was inactive. Also, the result in assay [8], in assay [10], in [11], in assay [12], in [14] and in [15] was inactive. For the same compound, the result in assay [16] was inactive. Further, the inhibition in assay [6] was 54% (active); in [9], 22% (active); in [13], 35.3% (active).

`Cc1n[nH]c(C)c1CCCCOc1ccccc1F`: the result in assay [1], in [2], in assay [3], in [4], in assay [7] and in assay [8] was inactive. For the same compound, the compound was classed as inactive in assay [9], in assay [10], in assay [11], in assay [12], in assay [14] and in [15]. In addition, the outcome in assay [16] was inactive. In addition, the results for the inhibition in assay [5], in [6] and in [13] were 98% (active), 65% (active) and 28.3% (active), respectively.

As for `COCCn1c(SCc2cc(C(C)=O)ccc2OC)nc2cc(Cl)ccc2c1=O`, the outcome in assay [1], in assay [2], in assay [3], in [4], in [6] and in [7] was inactive. Also, the outcome in assay [8], in assay [9], in assay [10], in assay [11], in assay [12] and in assay [13] was inactive. The result in assay [14], in assay [15] and in assay [16] was inactive. Further, the inhibition in assay [5] was 78% (active).

For `Brc1ccc(N/N=C(/N=Nc2nn[nH]n2)c2ccccc2)cc1`, the result in [1], in assay [2], in assay [3], in assay [4], in assay [5] and in [6] was inactive. In addition, the outcome in assay [7], in [8], in assay [10], in assay [11], in assay [12] and in [14] was inactive. Further, the outcome in assay [15] and in assay [16] was inactive. The inhibition in assay [9] is 25.5% (active); in assay [13], 30.4% (active).

For the compound `CCc1cccc(OCC(=O)Nc2ccc(C(=O)O)cc2NC(=O)COc2cccc(CC)c2)c1`, the outcome in assay [1], in assay [2], in [3], in assay [4], in assay [6] and in assay [7] was inactive. For the same compound, the result in assay [8], in assay [9], in [10], in [11], in assay [12] and in assay [14] was inactive. In addition, the result in assay [15] and in assay [16] was inactive. In addition, the inhibition in [5] is 93% (active); in [13], 40.9% (active).

For the compound `Cc1cc(C)c2[nH]c(=O)c(CN(Cc3cccnc3)C(=S)NCCCN(C)C)cc2c1`, the result in assay [1], in [2], in assay [3], in assay [4], in [7] and in assay [8] was inactive. Moreover, the compound was called inactive in [9], in [10], in [11], in assay [12], in [14] and in [15]. In addition, in assay [16], the outcome was inactive. Further, the inhibition in assay [5] was 89% (active); in assay [6], 60% (active); in assay [13], 20.5% (active).

Regarding `COc1cc(CNCCCN2CCOCC2)cc(Br)c1OCc1ccc(Cl)cc1`, the outcome in assay [1], in [2], in assay [3], in assay [4], in assay [5] and in assay [6] was inactive. The result in assay [7], in [8], in assay [10], in assay [11], in [12] and in assay [14] was inactive. Also, the outcome in assay [15] and in [16] was inactive. Moreover, the results for the inhibition in [9] and in [13] were 51% (active) and 23.6% (active), respectively.

With `N#Cc1cccc2c1-c1ccccc1/C2=N/NC(N)=O`, the result in [1], in assay [2], in assay [3], in assay [4], in [7] and in assay [8] was inactive. Further, the compound was classed as inactive in assay [9], in assay [10], in assay [11], in [12], in assay [14] and in assay [15]. For the same compound, the outcome in assay [16] was inactive. In addition, the inhibition was 86% (active) in assay [5], 81% (active) in assay [6] and 19.9% (active) in assay [13].

Take `COc1ccc(CN(C)C(=O)c2ccc(NC(=O)CC3SC(N4CCCC4)=NC3=O)cc2)c(OC)c1` (stereo not given): the outcome in assay [1], in assay [2], in assay [3], in [4], in assay [6] and in [7] was inactive. Also, the outcome in assay [8], in [9], in assay [10], in [11], in assay [12] and in assay [13] was inactive. Further, the outcome in assay [14], in assay [15] and in [16] was inactive. In addition, the inhibition in assay [5] is 56% (active).

For the compound `Clc1ccc(CN2C3=NCCN3c3ccccc32)cc1`, the result in assay [1], in assay [2], in assay [3], in [4], in [7] and in assay [8] was inactive. Also, the call in [9], in [10], in assay [11], in assay [12], in [14] and in [15] was inactive. For the same compound, the result in assay [16] was inactive. For the same compound, the figures for the inhibition in [5], in assay [6] and in assay [13] were 99% (active), 75% (active) and 14.4% (active), respectively.

In the case of `O=C(Cc1ccccc1)Nc1ccccc1Sc1ccccc1`, the result in [1], in [2], in assay [3], in assay [4], in [6] and in assay [7] was inactive. For the same compound, the result in [8], in assay [9], in assay [10], in assay [11], in assay [12] and in assay [14] was inactive. For the same compound, the result in assay [15] and in assay [16] was inactive. Besides, the inhibition was 86% (active) in [5] and 40.9% (active) in assay [13].

Consider `Cc1ccc(NC(=O)CSCC(=O)OCc2cc(=O)oc3cc(O)ccc23)c(C)c1`, for which the result in assay [1], in [2], in assay [3], in assay [4], in [6] and in assay [7] was inactive. Also, the result in [8], in assay [9], in assay [10], in [11], in assay [12] and in assay [13] was inactive. The outcome in assay [14], in assay [15] and in assay [16] was inactive. Besides, the inhibition in assay [5] was 80% (active).

Consider `OCC1(CCc2ccccc2)CCN(Cc2cc(Cl)ccc2O)CC1`, for which the result in [1], in [2], in assay [3], in assay [4], in assay [6] and in assay [7] was inactive. Also, the outcome in assay [8], in assay [9], in [10], in assay [11], in assay [12] and in [13] was inactive. The outcome in [14], in [15] and in assay [16] was inactive. In addition, the inhibition in assay [5] was 79% (active).

As to `CNC(=S)N1CCN(C(c2ccccc2)c2ccccc2)CC1`, in assay [1], the activation was 223% (active). Further, the result in [2], in [3], in assay [4], in assay [6], in assay [7] and in assay [8] was inactive. For the same compound, the compound was called inactive in [9], in [10], in assay [11], in assay [12], in assay [13] and in assay [14]. For the same compound, the result in assay [15] and in [16] was inactive. For the same compound, the inhibition in assay [5] is 93% (active).

The term inhibition denotes the share of the control response that was lost under treatment.

The record behind these values is PubChem BioAssay.
